MBD2 inh = blocks human MBD2 binding to methylated DNA. Q9UBB5. 370,000 compounds, 0.31% hits. TR-FRET, MBD2 binding to methylated oligonucleotide. AID 686964. inhibition, % at 4.4 µM; in the data active = inhibition above about 13%
LEDGF integ inh = blocks HIV-1 LEDGF/p75-dependent DNA integration. inhibition, % at 3.7 µM. 370,000 compounds, 0.64% hits. TR-FRET IN-LEDGF/p75 DNA integration, Eu/Cy5;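 active = inhibition above the screen-wide mean plus 3 SD, cut at about 13% in these data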;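 also: signal is the Cy5 over europium emission ratio at 671 and 618 nm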
UHRF1 MBD2 ctr = blocks human UHRF1 binding to methylated DNA. Q96T88. 370,000 compounds, 0.75% hits. inhibition, % at 4.4 µM. UHRF1 binding to methylated oligo, TR-FRET. AID 687016;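 also: UHRF1 SRA domain binding a hemimethylated CpG hairpin DNA probe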
Target sequence (Q96T88 whole entry, looked up, the tested form may be a part): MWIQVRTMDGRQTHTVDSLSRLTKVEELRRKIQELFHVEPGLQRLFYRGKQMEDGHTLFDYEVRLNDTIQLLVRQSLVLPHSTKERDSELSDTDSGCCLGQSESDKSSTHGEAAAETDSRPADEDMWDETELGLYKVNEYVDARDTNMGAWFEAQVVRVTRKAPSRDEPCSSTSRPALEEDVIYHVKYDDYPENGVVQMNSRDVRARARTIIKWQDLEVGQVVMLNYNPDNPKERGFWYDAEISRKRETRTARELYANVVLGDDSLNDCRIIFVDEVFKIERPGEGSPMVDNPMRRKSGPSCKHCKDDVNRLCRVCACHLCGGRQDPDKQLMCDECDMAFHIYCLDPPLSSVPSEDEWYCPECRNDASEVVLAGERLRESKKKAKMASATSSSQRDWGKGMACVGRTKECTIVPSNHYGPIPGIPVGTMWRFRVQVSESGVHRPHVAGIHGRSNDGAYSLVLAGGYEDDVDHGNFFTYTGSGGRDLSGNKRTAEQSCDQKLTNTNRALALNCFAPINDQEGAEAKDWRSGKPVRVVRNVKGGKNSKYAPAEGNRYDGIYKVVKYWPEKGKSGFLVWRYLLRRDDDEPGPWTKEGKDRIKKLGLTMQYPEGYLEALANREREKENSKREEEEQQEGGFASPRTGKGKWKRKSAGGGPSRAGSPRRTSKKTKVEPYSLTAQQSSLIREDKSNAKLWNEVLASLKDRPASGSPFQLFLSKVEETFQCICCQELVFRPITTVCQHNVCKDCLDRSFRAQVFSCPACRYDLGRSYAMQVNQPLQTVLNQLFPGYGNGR
TCR-CD3 inh = human TCR-CD3 binding inhibition; TAMRA-labeled TCR probe fluorescence, biochemical; 360,000 compounds, 0.37% hits; inhibition, % at 9.4 µM; in the data active = inhibition above about 19%;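 also: recombinant mutant TCR 2C K166C tagged with TAMRA read by polarization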
Rin1-Abl PPI inh = blocks binding of human Rin1 to Abl. 360,000 compounds, 0.4% hits. TR-FRET Rin1/Abl binding, biochemical. inhibition, % at 7.35 µM. P00519+Q13671; in the data active = inhibition above about 5%, passing the limit was not always enough
UHRF1 DNA bind = counter-screen for MBD2 inhibitors: human UHRF1 methylated DNA binding inhibitors; shares compounds with MBD2 inh; UHRF1 binding to methylated oligonucleotide, TR-FRET; inhibition, % at 4.4 µM; 1,000 compounds, 25% hits; AID 720530;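 also: UHRF1 SRA domain binding a labeled hemimethylated CpG hairpin DNA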
MBD2 confirm = confirmation of human MBD2-DBD methylated oligonucleotide binding inhibitors. shares compounds with MBD2 inh. inhibition, % at 4.4 µM. TR-FRET MBD2-DBD binding to methylated oligonucleotide. 1,000 compounds, 26% hits; in the data active = inhibition above about 14%
IN multimer act = counter-screen for LEDGF/p75 integration inhibitors: HIV-1 integrase multimerization activators. 2,000 compounds, 17% hits. TR-FRET HIV-1 integrase multimerization, biochemical. AID 1053131. shares compounds with LEDGF integ inh. activation, % at 7.7 µM; in the data active = activation above about 8.9%
TRFRET interf = counter-screen for LEDGF/p75 integration inhibitors: TR-FRET optical interference; shares compounds with LEDGF integ inh; TR-FRET optical interference counterscreen, HIV-1 IN multimerization; inhibition, % at 7.7 µM; 2,000 tested, under 10 active;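 active = inhibition above the mean over all tested compounds plus 3 SD, which no compound reached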
IN-LEDGF confirm = confirmation of HIV-1 LEDGF/p75-dependent integration inhibitors; 2,000 compounds, 36% hits; TR-FRET LEDGF/p75-dependent HIV-1 integration, biochemical; inhibition, % at 3.7 µM; shares compounds with LEDGF integ inh; in the data active = inhibition above about 14%
A number is an active result; 0 = inactive; - = no result shown; ! = not active in a repeat. The list is not random: actives were taken first. Their share in the collection is about 2%. Rule as the data show it, unless noted: active = inhibition above about 21%; inactive = the rest.

SMILES	MBD2 inh	LEDGF integ inh	UHRF1 MBD2 ctr	TCR-CD3 inh	Rin1-Abl PPI inh	IN multimer act	TRFRET interf	IN-LEDGF confirm	others
COc1ccc2c(c1)NP(=S)(c1ccccc1)N2C (centres undefined)	0	18.2	0	0	0	0	0	0
O=C(C1CC(=O)N(C2CCCCCCC2)C1)N1CCC2(CC1)OCCO2 (centres undefined)	0	0	0	0	0	-	-	-
Cc1c(OC(=O)N(C)C)ccc2c1O/C(=C\c1ccco1)C2=O	0	17.5	0	0	0	0	0	0
CC(C)C[C@H]1C(=O)N2CCC[C@H]2[C@]2(O)O[C@](NC(=O)[C@@H]3C=C4c5cccc6[nH]cc(c56)C[C@H]4N(C)C3)(C(C)C)C(=O)N12	-	-	-	-	0	-	-	-
CN1C(=O)/C(=C/C=C/c2ccco2)C(=O)NC1=S	23	60	72	0	5.4	-	-	-	UHRF1 DNA bind=62;MBD2 confirm=22
COc1cc2c(cc1OC)-c1c(OC)c(OC)cc3c1[C@H](C2)N(C)CC3	20	26	41	0	0	0	0	25	UHRF1 DNA bind=0;MBD2 confirm=0
CCC1CCCCN1P(=O)(c1ccc(C)o1)C(C)(C)C (centres undefined)	0	0	0	0	0	-	-	-
COc1cc2c(ccc3c4cc(OC)c(OC)cc4c[n+](C)c23)cc1O	88	0	24	0	0	-	-	-	UHRF1 DNA bind=56;MBD2 confirm=100
CC[C@@H](CO)NC(=O)[C@@H]1C=C2c3cccc4[nH]cc(c34)C[C@H]2N(C)C1	0	14.1	0	0	0	0	0	16.7
Cc1ccc2c(C)c3ccc4ccccc4c3c[n+]2c1	72	0	27	0	0	-	-	-	UHRF1 DNA bind=43;MBD2 confirm=83
CN(C)Cc1c[nH]c2ccc([N+](=O)[O-])cc12	0	0	0	0	0	-	-	-
COc1ccc(Cc2nccc3cc(OC)c(OC)cc23)cc1OC	0	32.6	0	0	0	0	0	0
CC(=O)O[C@H]1C[C@@H]2CC[C@@H]3[C@H](CC[C@]4(C)C(=O)CC[C@@H]34)[C@@]2(C)C[C@@H]1OC(C)=O	-	-	-	-	0	-	-	-
Cc1cc(/C=C2\C(=O)NC(=O)N(c3cccc(F)c3)C2=O)c(C)n1-c1ccc(C(=O)O)c(Cl)c1	0	0	0	0	0	-	-	-
CC(CN(C)C1CCN(C)CC1)c1ccccc1 (centres undefined)	0	0	0	0	0	-	-	-
CN1C(=O)C(C2CCCCC2)C(=O)N(C)C1=O	0	54.7	0	0	0	0	0	0
Cc1nc2ccccc2c(=O)n1-c1c(Cl)cccc1Cl	0	0	0	0	0	-	-	-
CN1Cc2ccccc2-n2nncc2C1	0	0	0	0	0	-	-	-
CCCNC1=C(C)C(=O)C2=C(C1=O)C(COC(N)=O)[C@]1(OC)C3NC3CN21 (some centres undefined)	17.6	53.3	59.5	27.2	0	18.8	0	63.0	UHRF1 DNA bind=0;MBD2 confirm=0
C[C@H](NC(=O)N1C[C@H]2C[C@@H](C1)c1cccc(=O)n1C2)C(=O)Nc1cccc(F)c1	0	0	0	0	0	-	-	-
O=c1cc(C2CCNCC2)[nH][nH]1	0	19.3	0	0	0	0	0	0
Cn1cccc1/C=C1\C(=O)NC(=O)N(Cc2ccco2)C1=O	20	65	63	0	0	-	-	-	UHRF1 DNA bind=30;MBD2 confirm=14
COC(=O)C1=C(c2ccc(F)cc2OCc2ccccc2)C[C@@H]2CC[C@H]1N2C(=O)NCc1ccc([N+](=O)[O-])cc1	0	0	0	0	0	-	-	-
C=C1C(=O)O[C@@H]2C[C@@H](C)[C@@H]3C=CC(=O)[C@@]3(C)[C@@H](OC(=O)CC(=O)O[C@H]3[C@@H]4C(=C)C(=O)O[C@@H]4C[C@@H](C)[C@@H]4C=CC(=O)[C@]43C)[C@H]12	0	25.0	0	0	0	0	0	59.2
C=C1C(=O)OC2CC(C)C3C=CC(=O)C3(C)C(O)C12 (centres undefined)	-	-	-	-	0	-	-	-
SMILES	MBD2 inh	LEDGF integ inh	UHRF1 MBD2 ctr	TCR-CD3 inh	Rin1-Abl PPI inh	IN multimer act	TRFRET interf	IN-LEDGF confirm	others
CCOc1ccc(-n2c(CC)nc3ccccc3c2=O)cc1	0	39.1	0	0	0	0	0	0
Brc1ccc2c(c1)-n1nncc1CN(CC1CCCCC1)C2	0	0	0	0	0	-	-	-
Cc1ccc(N2C(=O)NC(=O)/C(=C\c3cc(C)n(-c4ccc(C(=O)O)cc4)c3C)C2=O)cc1	0	0	0	0	0	-	-	-
Cc1ccc(C2=NCC(=O)Nc3ccc(Br)cc32)cc1	0	0	0	0	0	-	-	-
Cc1cc(/C=C2\C(=O)NC(=O)N(Cc3ccccc3)C2=O)c(C)n1-c1ccc(Cl)c(C(=O)O)c1	37	43	92	0	0	0	0	44	UHRF1 DNA bind=72;MBD2 confirm=29
C[C@H]1C(=O)O[C@@H]2CCN3CC=C(COC(=O)[C@](C)(O)[C@]1(C)O)[C@H]23	0	0	0	0	0	-	-	-
O=C1NC(=O)N(Cc2ccco2)C(=O)/C1=C/C=C/c1ccco1	74	92	100	0	0	0	0	56	UHRF1 DNA bind=55;MBD2 confirm=30
COc1ccc(CC2=NCCc3cc(OC)c(OC)cc32)cc1OC	0	26.6	21.4	0	0	0	0	0
O=C(CCc1nc(-c2ccccc2F)no1)N1CCC2(CC1)OCCO2	0	0	0	0	0	-	-	-
CN(C)C(=O)Oc1ccc(Cl)c2ccccc12	0	0	0	0	0	-	-	-
O=C(OCc1ccccc1)N1CCC2CC1c1cc(N3Cc4ccccc4-n4nncc4C3)ccc12 (centres undefined)	0	26.1	0	0	0	0	0	0
CCCSP1(=S)NCCCO1 (centres undefined)	0	0	0	0	0	-	-	-
COc1ccc(CNC(=O)CCC(=O)N2C[C@H]3C[C@H](C2)c2cccc(=O)n2C3)cc1	0	0	0	0	0	-	-	-
O=c1cccc2n1CC1CC2CN(C(c2cccc(F)c2)c2sc3ncnn3c2O)C1 (centres undefined)	0	16.6	0	0	0	0	0	0
CN(C)Cc1c[nH]c2cc([N+](=O)[O-])ccc12	19	0	0	0	0	-	-	-	UHRF1 DNA bind=0;MBD2 confirm=0
O=C(NCCN1CCC2(CC1)C(=O)NCN2c1ccccc1)c1ccccc1F	0	0	0	0	-	-	-	-

Compound activity deposited in PubChem by The Scripps Research Institute Molecular Screening Center.
